The values below come from PubChem BioAssay (NCI).

About 83,000 compounds went through this panel and 20% of them were active in at least one assay; those are over-represented in the sample as a whole.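 Plates (96-well) were seeded with cells, treated with compound at one concentration, and incubated for 48 hours before percent growth was determined.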 Values without a mark were called inactive. Active and inactive are the calls of the source. Rule for the calls: active = growth percent below 10; inactive = the rest.

Among the test systems are SK-MEL-2 melanoma; EKVX NSCLC; SN12C renal; UO-31 renal; TK-10 renal; ACHN renal; CAKI-1 renal; A498 renal; CCRF-CEM leukemia; MOLT-4 leukemia; RPMI-8226 leukemia; OVCAR-8 ovarian; OVCAR-5 ovarian; OVCAR-4 ovarian; SK-OV-3 ovarian; IGROV1 ovarian; OVCAR-3 ovarian; HS 578T breast; NCI/ADR-RES ovarian; SR leukemia.
What all share (experiment): NCI-60 one-dose screen, 48 h (100 = growth as untreated, 0 = no growth, -100 = all killed)
Conditions in all cases: 10 µM unless noted

Regarding `C=CC(=O)Nc1cccc(-c2nc(SC)nc(NCCN3CCOCC3)c2C#N)c1`, the growth with SK-MEL-2 melanoma was 82.6%; with EKVX NSCLC, 86.5%; in the assay with SN12C renal, 81.2%; in the assay with UO-31 renal, 61.4%; in the assay on TK-10 renal, 134%; with ACHN renal, 80.8%. Moreover, the growth in the assay with CAKI-1 renal was 86.2%; in the assay on A498 renal, 78.3%; in the assay on CCRF-CEM leukemia, 95.6%; in the assay with MOLT-4 leukemia, 75.9%; in the assay with RPMI-8226 leukemia it was 81.4%; in the assay with OVCAR-8 ovarian, 83.1%. The growth in the assay on OVCAR-5 ovarian is 107%; in the assay on OVCAR-4 ovarian it was 90.6%; in the assay with SK-OV-3 ovarian, 108%; in the assay on IGROV1 ovarian, 90.4%; in the assay with OVCAR-3 ovarian it was 97.8%; in the assay with HS 578T breast it was 82.6%. Further, in the assay with NCI/ADR-RES ovarian, the growth was 95%.

For the compound `COc1cccc(-c2nc3sccn3c2-c2ccnc(NCCCNS(=O)(=O)c3c(Cl)cccc3Cl)c2)c1`, the growth was 67.5% in the assay on SK-MEL-2 melanoma; 58.7% with EKVX NSCLC; 60.9% in the assay with SN12C renal; 32.4% in the assay on UO-31 renal; 100% in the assay on TK-10 renal; 49.9% in the assay on ACHN renal. Also, the growth in the assay with CAKI-1 renal is 44.1%; with A498 renal it was 71.3%; in the assay on CCRF-CEM leukemia, 31.9%; with MOLT-4 leukemia, 28.9%; with RPMI-8226 leukemia, 4.47% (active); in the assay on OVCAR-8 ovarian, 51.5%. In addition, the growth with OVCAR-5 ovarian was 85.6%; with OVCAR-4 ovarian, 56.7%; in the assay with SK-OV-3 ovarian, 90.4%; in the assay on IGROV1 ovarian it was 72.1%; in the assay on OVCAR-3 ovarian, 69.8%; with HS 578T breast, 76.1%. Further, the growth in the assay with NCI/ADR-RES ovarian is 29.9%.

Turning to `O=C1c2cc3c(cc2-c2c1c1cc(F)c(F)cc1c(=O)n2CCCn1ccnc1)OCO3`, the growth in the assay on SK-MEL-2 melanoma was -11.2% (active); in the assay with EKVX NSCLC, 30.9%; with SN12C renal, -1.14% (active); with UO-31 renal it was -23.7% (active); with TK-10 renal, 29.8%; with ACHN renal, -55.7% (active). The growth in the assay with CAKI-1 renal is 3.03% (active); in the assay on A498 renal, -74.1% (active); with CCRF-CEM leukemia it was 7.04% (active); in the assay on MOLT-4 leukemia, -14.3% (active); with SR leukemia, -2.4% (active); in the assay with RPMI-8226 leukemia, -10.1% (active). The growth with OVCAR-5 ovarian is 2.22% (active); in the assay with OVCAR-4 ovarian it was 20.9%; in the assay on SK-OV-3 ovarian it was 6.12% (active); with IGROV1 ovarian, 21.2%; in the assay on OVCAR-3 ovarian, -7.17% (active); in the assay on HS 578T breast it was 52.5%. The growth with NCI/ADR-RES ovarian was 6.95% (active).

Regarding `COc1cc(/C=C/C(=O)c2c(C)oc3nc[nH]c(=O)c23)cc(OC)c1OC`, the growth was 82.5% in the assay with SK-MEL-2 melanoma; 61.9% in the assay on EKVX NSCLC; 79.8% in the assay with SN12C renal; 63.2% in the assay on UO-31 renal; 151% in the assay with TK-10 renal; 74.7% in the assay on ACHN renal. Besides, the growth in the assay with CAKI-1 renal is 72.7%; with A498 renal it was 93.4%; in the assay on CCRF-CEM leukemia, 34%; in the assay with MOLT-4 leukemia, 68.4%; with RPMI-8226 leukemia, 61.9%; with OVCAR-8 ovarian, 79.5%. In addition, the growth was 96.5% in the assay with OVCAR-5 ovarian; 74.9% in the assay with OVCAR-4 ovarian; 98.7% in the assay on SK-OV-3 ovarian; 75.4% in the assay with IGROV1 ovarian; 77.8% in the assay on OVCAR-3 ovarian; 84.3% in the assay with HS 578T breast. The growth in the assay on NCI/ADR-RES ovarian is 82.1%.

As to `N#Cc1c(-c2ccc(Cl)cc2)nc(N=Nc2c(O)[nH]c3ccc(Cl)cc23)nc1N1CCOCC1`, the growth with SK-MEL-2 melanoma is 98.1%; in the assay on EKVX NSCLC it was 86.1%; in the assay with SN12C renal, 97%; in the assay on UO-31 renal it was 67.5%; with TK-10 renal it was 120%; in the assay with ACHN renal it was 94.6%. The growth in the assay on CAKI-1 renal is 85.2%; with A498 renal, 73.2%; in the assay with CCRF-CEM leukemia, 111%; in the assay on MOLT-4 leukemia it was 110%; with RPMI-8226 leukemia it was 119%; in the assay on OVCAR-8 ovarian, 100%. The growth is 98.9% in the assay with OVCAR-5 ovarian; 99.8% in the assay with OVCAR-4 ovarian; 96.1% in the assay on SK-OV-3 ovarian; 92.5% in the assay with IGROV1 ovarian; 115% with OVCAR-3 ovarian; 94% in the assay on HS 578T breast. Also, the growth with NCI/ADR-RES ovarian is 88.3%.

Turning to `CSc1nc(-c2cccc(NC(=O)CCl)c2)c(C#N)c(=O)n1C`, the growth in the assay on SK-MEL-2 melanoma was 70.9%; in the assay with EKVX NSCLC, 70.8%; in the assay on SN12C renal it was 81%; in the assay with UO-31 renal, -53.2% (active); in the assay with TK-10 renal it was 117%; in the assay on ACHN renal, 73.9%. The growth was 83.7% in the assay on CAKI-1 renal; 90.2% with A498 renal; -16.5% (active) with CCRF-CEM leukemia; 14% with MOLT-4 leukemia; -18.3% (active) in the assay with RPMI-8226 leukemia; 72.6% in the assay with OVCAR-8 ovarian. Besides, the growth in the assay on OVCAR-5 ovarian was 26.7%; in the assay with OVCAR-4 ovarian, 12.5%; in the assay with SK-OV-3 ovarian, 109%; in the assay on IGROV1 ovarian it was -64.5% (active); in the assay on OVCAR-3 ovarian, 8.91% (active); in the assay with HS 578T breast it was 88.1%. Moreover, the growth in the assay on NCI/ADR-RES ovarian is 75.8%.

For `O=C(N=Nc1c(O)[nH]c2ccc(Br)cc12)c1cc(-c2ccccc2)on1`, the growth with SK-MEL-2 melanoma is 95.6%; in the assay with EKVX NSCLC, 91.3%; in the assay with SN12C renal, 100%; in the assay on UO-31 renal, 90.5%; in the assay on TK-10 renal it was 108%; in the assay on ACHN renal, 103%. Moreover, the growth was 88.7% in the assay on CAKI-1 renal; 77.6% in the assay with A498 renal; 102% in the assay with CCRF-CEM leukemia; 100% in the assay with MOLT-4 leukemia; 105% in the assay with RPMI-8226 leukemia; 104% in the assay with OVCAR-8 ovarian. Moreover, the growth in the assay with OVCAR-5 ovarian is 98.9%; with OVCAR-4 ovarian it was 94.9%; with SK-OV-3 ovarian it was 111%; in the assay with IGROV1 ovarian, 101%; in the assay with OVCAR-3 ovarian it was 115%; in the assay with HS 578T breast it was 99.1%. Besides, the growth with NCI/ADR-RES ovarian is 103%.

With `COc1cccc(-c2nn(C(C)(C)C)cc2-c2ccnc(NCCCNS(=O)(=O)c3cccc4ccccc34)c2)c1`, the growth in the assay with SK-MEL-2 melanoma is 111%; in the assay on EKVX NSCLC, 98.9%; with SN12C renal, 103%; with UO-31 renal, 91.1%; with TK-10 renal, 101%; in the assay with ACHN renal, 107%. Also, the growth was 96.6% in the assay on CAKI-1 renal; 76.9% in the assay with A498 renal; 102% with CCRF-CEM leukemia; 104% in the assay on MOLT-4 leukemia; 103% with RPMI-8226 leukemia; 103% in the assay with OVCAR-8 ovarian. The growth with OVCAR-5 ovarian is 104%; in the assay with OVCAR-4 ovarian, 101%; in the assay with SK-OV-3 ovarian, 110%; with IGROV1 ovarian, 110%; in the assay with OVCAR-3 ovarian, 108%; in the assay with HS 578T breast it was 101%. The growth with NCI/ADR-RES ovarian was 101%.
